Screening results (PubChem BioAssay)
CHRM4 antagonist: CHRM4 antagonism in calcium assay | P08173 | inhibition, % at 3 µM | CHO-hM4 cells, ACh EC80, Fluo-8 calcium fluorescence | hit rate 0.73% among 360,000;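 active = inhibition above its plate's cutoff, the mean inhibition of sample wells plus 3 SD, cut at about 27% in these data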;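 also: 0% = acetylcholine EC80 with DMSO and 100% = DMSO without agonist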
Target sequence (P08173 whole entry, looked up): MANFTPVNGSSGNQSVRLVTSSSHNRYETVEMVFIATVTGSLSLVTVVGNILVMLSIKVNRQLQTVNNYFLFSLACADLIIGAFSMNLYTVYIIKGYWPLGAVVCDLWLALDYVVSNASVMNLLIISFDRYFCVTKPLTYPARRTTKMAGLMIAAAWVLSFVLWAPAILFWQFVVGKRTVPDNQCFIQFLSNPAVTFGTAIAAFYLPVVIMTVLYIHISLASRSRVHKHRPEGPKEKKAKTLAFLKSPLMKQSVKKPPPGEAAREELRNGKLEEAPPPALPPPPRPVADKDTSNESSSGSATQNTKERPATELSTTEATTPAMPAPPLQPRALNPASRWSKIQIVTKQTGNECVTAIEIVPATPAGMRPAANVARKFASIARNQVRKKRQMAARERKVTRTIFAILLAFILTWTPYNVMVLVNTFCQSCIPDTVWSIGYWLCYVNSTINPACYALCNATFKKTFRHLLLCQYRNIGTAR
CHRM4 PAM: potentiates acetylcholine response at human M4 receptor | P08173 | CHO-K1 hM4/Gqi5, Fluo-8 calcium fluorescence, ACh EC20; 0% = ACh EC20, 100% = maximal ACh | activation, % at 3 µM | hit rate 0.4% among 360,000 | AID 624126;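 active = activation above its plate's cutoff, the mean activation of sample wells plus 3 SD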
CHO-K1 Ca ag: counter-screen for M1 agonists: effect in parental CHO-K1 cells; AID 602248; activation, % at 3 µM; Fluo-8 calcium fluorescence; scaled to maximal ATP response, vehicle zero; hit rate 0.48% among 360,000; in the data active = activation above about 15%;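 also: untransfected CHO-K1 host cells lacking M1 receptor as counterscreen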
CHO-K1 Ca antag: nonselective inhibitor or artifact in parental CHO-K1 cells; ATP-induced calcium, Fluo-8 fluorescence; inhibition, % at 3 µM; hit rate 0.6% among 360,000; AID 602250;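 active = inhibition above a per-plate cutoff, the plate's mean sample inhibition plus 3 SD, cut at about 24% in these data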;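 also: 0% = DMSO plus EC80 ATP and 100% = DMSO alone without ATP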
M1 PAM parental: nonselective activator or artifact in parental CHO-K1 calcium assay; activation, % at 3 µM; hit rate 0.02% among 360,000; ATP EC20, Fluo-8 calcium fluorescence; 0% at ATP EC20, 100% at ATP max;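 active = activation above the run cutoff, the mean activation of all test compounds plus 3 SD, cut at about 40% in these data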;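 also: peak over basal fluorescence ratio in a 140 s read after ATP addition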
M4 ag: CHRM4 agonism in calcium assay. P08173. CHO-K1 hM4/Gqi5, Fluo-8 calcium fluorescence; vehicle 0%, full acetylcholine response 100%. activation, % at 3 µM. hit rate 0.14% among 360,000;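 active = activation above the run mean over all test wells plus 3 SD, cut at about 32% in these data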;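 also: peak over basal fluorescence ratio per well then scaled between controls; 0% = DMSO wells and 100% = acetylcholine at EC100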
The depositor's hits bear a star; nt = no result given; ! = a repeat was not active. An excerpt weighted towards active compounds, which were near 2% of everything screened.

SMILES	CHRM4 antagonist	CHRM4 PAM	CHO-K1 Ca ag	CHO-K1 Ca antag	M1 PAM parental	M4 ag
c1ccc2c(c1)CN(Cc1ccc3c(c1)OCO3)Cc1cnnn1-2	-12.1	4.4	-0.3	27.3*	-0.3	0.1
COc1ccc(CN2CCN(C(=O)Cc3ccccc3)CC2)cc1Br	-5.5	-1.9	0.4	3.4	-4.2	2.4
C[N+]1(C)[C@@H]2CC[C@H]1CC(OC(=O)C(CO)c1ccccc1)C2 (stereo partly specified)	99.2*	-17.8	0.0	5.1	9.2	1.1
O=C(c1cccc(Cl)c1)C1CCCN(Cc2ccon2)C1 (stereo unspecified)	0.6	-1.0	1.1	0.0	15.6	1.2
Cc1cc(OCC(=O)N2CCC(C(=O)O)CC2)c2c3c(c(=O)oc2c1)CCCC3	-6.0	4.6	0.1	11.1	-7.5	1.0
COc1ccc(OC)c(CN2CCN(C(=O)Cc3ccccc3)CC2)c1	-4.6	-2.0	0.7	-5.9	13.0	0.7
CC1CCCCN1C(=O)Cn1cc(C=C2C(=O)N(C)C(=O)N(C)C2=O)c2ccccc21 (stereo unspecified)	6.4	1.0	0.1	10.7	-5.0	0.2
Cn1c(O)c(/C=C/C=Nc2ccccc2)c(=O)n(C)c1=S	-2.5	-4.8	28.3*	13.8	7.5	6.3
O=C(Nc1cccc(Cl)c1)OC1CN2CCC1CC2 (stereo unspecified)	8.3	-36.4	16.5*	44.9*	-27.6	15.0
CC1(C)CN=C(Nc2ccc(F)c(F)c2)S1	-2.0	-3.3	23.5*	-12.4	20.6	18.8
CC(C)(C)C(=O)OC[N+](C)(C)CCOC(=O)C(O)(c1ccccc1)C1CCCC1 (stereo unspecified)	98.8*	-23.5	1.0	-16.2	23.8	0.0
Cc1nc(SCc2c(Cl)cccc2Cl)nc(OC(=O)N(C)C)c1C	5.6	34.0*	1.5	-9.0	15.3	2.6
O=C(COc1ccccc1Cl)N1CCCC(N2CCN(c3ccc(F)cc3)CC2)C1 (stereo unspecified)	5.8	-6.0	15.2*	14.9	7.0	7.2
CCCCn1nnnc1C(c1cccc2ccccc12)N1CCC2(CC1)C(=O)NCN2c1ccccc1 (stereo unspecified)	-11.2	5.7	0.0	30.1*	-8.2	1.3
Clc1cccc(N2Cc3cc(-c4ccccc4)ccc3-n3nncc3C2)c1	11.1	-8.0	0.4	4.3	2.9	-0.4
O=C(CCCN1CCC(n2c(=O)[nH]c3ccccc32)CC1)c1ccc(F)cc1	26.6*	-17.2	2.6	1.2	0.3	5.2
CN1/C(=C\C=C2C(=O)NC(=S)NC2=O)C(C)(C)c2ccccc21	14.7	-13.7	53.5*	22.4	-8.6	23.1
O=[N+]([O-])c1cccc2c([As](=O)(O)O)cccc12	-19.0	-2.1	-0.4	0.5	-14.6	0.9
Clc1ccc2c(c1)C(c1ccccc1Cl)=NCc1nnc(N3CCN(CCOc4ccccc4)CC3)n1-2	-7.7	-5.1	11.1	-15.4	64.0*	14.5
COc1ccc(CCN)cc1OC	7.9	-6.6	0.4	3.7	-6.2	-0.2
O=c1[nH]c2ccccc2n1C1CCN(C(c2cccs2)c2nnnn2-c2ccc3c(c2)OCCO3)CC1 (stereo unspecified)	19.1	-8.4	6.8	-27.6	41.9*	22.1
C[C@H](CO)N1C[C@H](C)[C@@H](CN(C)C(=O)Oc2ccc3ccccc3c2)OCc2cn(nn2)CCCC1=O	-4.6	0.9	0.4	5.2	11.1	0.3
CCOC(=O)c1cc2c(cn1)[C@H](CCO)NC2	0.6	2.9	0.4	-14.4	5.4	0.0
COC(=O)C1=C(c2ccc3ccccc3c2)C[C@@H]2CC[C@H]1N2C(=O)NC(C)C	-6.9	4.9	0.3	-3.2	10.6	1.9
CN1CN(c2ccccc2)C2(CCN(CCCSc3ccccc3NC(=O)/C=C/c3ccccc3)CC2)C1=O	58.8*	-13.0	61.9*	35.4*	-26.2	109.9*
CN1CCc2c(C#N)c(Cl)nc(Cl)c2C1	4.1	-0.1	0.1	32.0*	-16.8	0.9
C#CC[N+]1(C)[C@@H]2CC(OC(=O)C(CO)c3ccccc3)C[C@H]1C(O)C2 (stereo partly specified)	98.2*	-15.7	-0.1	8.8	-15.8	-0.2
